Data from PubChem BioAssay (NCI).
Compounds without any hit were thinned out: in the full panel of roughly 79,000, 15% have a hit. Unmarked numbers belong to inactive results. Activity calls are given as the source filed them. Rule as the data show it: active = growth inhibition above about 70%; inactive = the rest.

Key:
[1] = NCI Yeast Anticancer Drug Screen. Data for the rad52 strain (AID 147);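 also: 0% = growth of vehicle-treated control cultures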; conditions: S. cerevisiae rad52 mutant growth inhibition, hits give high values
Outline: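 Growth of repair-deficient yeast cells was compared between compound-treated and vehicle-treated cultures to give percent inhibition.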

[2] = NCI Yeast Anticancer Drug Screen. Data for the wt1 strain (AID 149);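 also: 0% = growth of vehicle-treated wt1 cultures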; conditions: S. cerevisiae wt1 strain (SPY 50644) growth inhibition, hits give high values
Outline: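 Measured: growth of wt1 yeast under compound versus vehicle treatment, reported as inhibition.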

[3] = NCI Yeast Anticancer Drug Screen. Data for the rad50EPP+ strain (AID 151);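 also: 0% = growth of vehicle-treated control cultures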; conditions: S. cerevisiae rad50 mutant strain, hits give high values
Outline: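 Measured: growth inhibition of rad50EPP+ yeast. Reference: vehicle-treated controls. Screen uses strains with defined genetic alterations in DNA damage repair or cell cycle control.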

[4] = NCI Yeast Anticancer Drug Screen. Data for the mgt1 strain (AID 153); conditions: S. cerevisiae mgt1 mutant growth inhibition, hits give high values
Outline: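 Compounds were applied to mgt1 mutant yeast, and growth was then compared against vehicle-treated control cultures to give percent inhibition.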

[5] = NCI Yeast Anticancer Drug Screen. Data for the rad50 strain (AID 155);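 also: 0% = growth of vehicle-only cultures of the same strain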; conditions: S. cerevisiae rad50 strain growth inhibition, hits give high values
Outline: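 Growth of the mutant yeast was measured after compound exposure and referenced to vehicle-treated cultures.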

[6] = NCI Yeast Anticancer Drug Screen. Data for the mec2-1 strain (AID 157); conditions: S. cerevisiae mec2-1 strain, hits give high values
Outline: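 Compounds were applied to mec2-1 yeast cells. Their growth was then compared with that of vehicle-treated cultures to give growth inhibition.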

[7] = NCI Yeast Anticancer Drug Screen. Data for the rad14 strain (AID 159);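 also: 0% = growth of vehicle-treated control cultures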; conditions: S. cerevisiae rad14 strain growth inhibition, hits give high values
Outline: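 Here, inhibition of yeast growth was measured after compound exposure, using a strain with a genetic defect in DNA damage repair and vehicle-treated cultures as the reference.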

[8] = NCI Yeast Anticancer Drug Screen. Data for the sgs1 mgt1 strain (AID 161);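 also: 0% = growth of cultures given vehicle only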; conditions: S. cerevisiae sgs1 mgt1 strain, hits give high values
Outline: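 Yeast cells carrying a defined DNA-repair defect were exposed to test compounds. Growth inhibition was measured relative to vehicle-treated controls.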

[9] = NCI Yeast Anticancer Drug Screen. Data for the CLN2oe strain (AID 163);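 also: 0% = growth of vehicle-only control cultures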; conditions: S. cerevisiae CLN2oe strain, hits give high values
Outline: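 Cells of an engineered yeast line with disturbed cell-cycle regulation are treated with compound. Inhibition of growth is then calculated relative to the vehicle-treated reference.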

[10] = NCI Yeast Anticancer Drug Screen. Data for the cln2 rad14 strain (AID 165);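 also: 0% = growth equal to vehicle treated cultures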; conditions: S. cerevisiae cln2 rad14 strain, hits give high values
Outline: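 Strain: cln2 rad14 yeast, altered in cell cycle control and DNA damage repair. Read-out: growth inhibition vs vehicle.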

[11] = NCI Yeast Anticancer Drug Screen. Data for the bub3 strain (AID 167); conditions: S. cerevisiae bub3 mutant strain, hits give high values
Outline: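 Whole-cell yeast assay. The mutant strain was incubated with compounds, and growth inhibition was determined by comparison with vehicle-treated cells.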

[12] = NCI Yeast Anticancer Drug Screen. Data for the wt2 strain (AID 169);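 also: 0% = growth of vehicle-treated yeast cultures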; conditions: S. cerevisiae wt2 strain growth inhibition, hits give high values
Outline: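 Growth of compound-treated yeast is measured and expressed as inhibition relative to vehicle-only controls.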

[13] = NCI Yeast Anticancer Drug Screen. Data for the mlh1 strain (AID 171);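 also: 0% = growth of vehicle-treated control cultures of the same strain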; conditions: S. cerevisiae mlh1 strain growth inhibition, hits give high values
Outline: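 Test agents were incubated with yeast bearing a defined DNA damage repair or cell cycle control alteration; values are growth inhibition normalised to vehicle-treated cultures.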

[14] = NCI Yeast Anticancer Drug Screen. Data for the sgs1 strain (AID 173);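 also: 0% = growth of vehicle-only control cultures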; conditions: S. cerevisiae sgs1 mutant, hits give high values
Outline: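 Strain with an altered DNA repair or cell cycle pathway exposed to compound. Growth then measured. Value = inhibition versus vehicle control.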

[15] = NCI Yeast Anticancer Drug Screen. Data for the mlh1 rad18 strain (AID 175); conditions: S. cerevisiae mlh1 rad18 strain growth inhibition, hits give high values
Outline: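 A repair-deficient yeast strain is exposed to test compound, and growth is scored relative to vehicle-treated controls.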

[16] = NCI Yeast Anticancer Drug Screen. Data for the rad18 strain (AID 177); conditions: S. cerevisiae rad18 mutant growth inhibition, hits give high values
Outline: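 DNA-repair-defective yeast; compound treatment; growth inhibition scored against vehicle.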

[17] = at 5.0 µM (retest, dose inferred, filed as 0.5)
[18] = at 50.0 µM (retest, dose inferred, filed as 5.0)

Compound: FC(F)(F)c1cc(NC(=S)N2c3ccccc3-n3cccc3C2c2cccnc2)cc(C(F)(F)F)c1 (stereo not drawn)
- growth inhibition ([1]; at 1.2 µM): -3%
- growth inhibition ([1]; at 3.7 µM): -5%
- growth inhibition ([1]; at 11.0 µM): -9%
- growth inhibition ([1]; at 33.0 µM): -3%
- growth inhibition ([1]; at 100.0 µM): -4%
- growth inhibition ([2]; at 1.2 µM): 2%
- growth inhibition ([2]; at 3.7 µM): -5%
- growth inhibition ([2]; at 11.0 µM): -4%
- growth inhibition ([2]; at 33.0 µM): -6%
- growth inhibition ([2]; at 100.0 µM): -9%
- growth inhibition ([3]; at 1.2 µM): 1%
- growth inhibition ([3]; at 3.7 µM): 6%
- growth inhibition ([3]; at 11.0 µM): 18%
- growth inhibition ([3]; at 33.0 µM): 42%
- growth inhibition ([3]; at 100.0 µM): 57%
- growth inhibition ([4]; at 1.2 µM): -10%
- growth inhibition ([4]; at 3.7 µM): -5%
- growth inhibition ([4]; at 11.0 µM): -17%
- growth inhibition ([4]; at 33.0 µM): -36%
- growth inhibition ([4]; at 100.0 µM): -17%
- growth inhibition ([5]; at 1.2 µM): -13%
- growth inhibition ([5]; at 3.7 µM): -3%
- growth inhibition [5, 17]: 10%
- growth inhibition ([5]; at 11.0 µM): 9%
- growth inhibition ([5]; at 33.0 µM): 3%
- growth inhibition [5, 18]: 57%
- growth inhibition ([5]; at 50.0 µM): 74.7% (active)
- growth inhibition ([5]; at 100.0 µM): 2%
- growth inhibition ([6]; at 1.2 µM): -5%
- growth inhibition ([6]; at 3.7 µM): -4%
- growth inhibition [6, 17]: -6%
- growth inhibition ([6]; at 11.0 µM): -2%
- growth inhibition ([6]; at 33.0 µM): -1%
- growth inhibition [6, 18]: 51%
- growth inhibition ([6]; at 50.0 µM): 47.1%
- growth inhibition ([6]; at 100.0 µM): -1%
- growth inhibition ([7]; at 1.2 µM): 2%
- growth inhibition ([7]; at 3.7 µM): 0%
- growth inhibition ([7]; at 11.0 µM): -1%
- growth inhibition ([7]; at 33.0 µM): -3%
- growth inhibition ([7]; at 100.0 µM): -5%
- growth inhibition [8, 17]: -3%
- growth inhibition [8, 18]: 69%
- growth inhibition ([8]; at 50.0 µM): 44.5%
- growth inhibition ([9]; at 1.2 µM): -3%
- growth inhibition ([9]; at 3.7 µM): -2%
- growth inhibition ([9]; at 11.0 µM): 2%
- growth inhibition ([9]; at 33.0 µM): -1%
- growth inhibition ([9]; at 100.0 µM): -5%
- growth inhibition [10, 17]: -10%
- growth inhibition [10, 18]: 21%
- growth inhibition ([10]; at 50.0 µM): 43.6%
- growth inhibition ([11]; at 1.2 µM): -1%
- growth inhibition ([11]; at 3.7 µM): -5%
- growth inhibition [11, 17]: -3%
- growth inhibition ([11]; at 11.0 µM): -5%
- growth inhibition ([11]; at 33.0 µM): -4%
- growth inhibition [11, 18]: 45%
- growth inhibition ([11]; at 50.0 µM): 26.4%
- growth inhibition ([11]; at 100.0 µM): -9%
- growth inhibition ([12]; at 1.2 µM): -2%
- growth inhibition ([12]; at 3.7 µM): -3%
- growth inhibition ([12]; at 11.0 µM): -2%
- growth inhibition ([12]; at 33.0 µM): -1%
- growth inhibition ([12]; at 100.0 µM): 2%
- growth inhibition ([13]; at 1.2 µM): -2%
- growth inhibition ([13]; at 3.7 µM): -1%
- growth inhibition ([13]; at 11.0 µM): -4%
- growth inhibition ([13]; at 33.0 µM): -4%
- growth inhibition ([13]; at 100.0 µM): 6%
- growth inhibition ([14]; at 1.2 µM): -8%
- growth inhibition ([14]; at 3.7 µM): -3%
- growth inhibition ([14]; at 11.0 µM): -2%
- growth inhibition ([14]; at 33.0 µM): -2%
- growth inhibition ([14]; at 100.0 µM): 1%
- growth inhibition [15, 17]: -7%
- growth inhibition [15, 18]: 69%
- growth inhibition ([15]; at 50.0 µM): 70.7% (active)
- growth inhibition ([16]; at 1.2 µM): -1%
- growth inhibition ([16]; at 3.7 µM): -6%
- growth inhibition ([16]; at 11.0 µM): 0%
- growth inhibition ([16]; at 33.0 µM): -2%
- growth inhibition ([16]; at 100.0 µM): -2%

Compound: COc1ccc2ccc3ccccc3c2c1C=O
- growth inhibition ([1]; at 1.2 µM): -5%
- growth inhibition ([1]; at 3.7 µM): -5%
- growth inhibition ([1]; at 11.0 µM): -3%
- growth inhibition ([1]; at 33.0 µM): 0%
- growth inhibition ([1]; at 100.0 µM): 63%
- growth inhibition ([2]; at 1.2 µM): -3%
- growth inhibition ([2]; at 3.7 µM): -5%
- growth inhibition ([2]; at 11.0 µM): -5%
- growth inhibition ([2]; at 33.0 µM): -4%
- growth inhibition ([2]; at 100.0 µM): 93% (active)
- growth inhibition ([3]; at 1.2 µM): 0%
- growth inhibition ([3]; at 3.7 µM): 2%
- growth inhibition ([3]; at 11.0 µM): 3%
- growth inhibition ([3]; at 33.0 µM): 8%
- growth inhibition ([3]; at 100.0 µM): 25%
- growth inhibition ([4]; at 1.2 µM): -7%
- growth inhibition ([4]; at 3.7 µM): -6%
- growth inhibition ([4]; at 11.0 µM): -7%
- growth inhibition ([4]; at 33.0 µM): -5%
- growth inhibition ([4]; at 100.0 µM): 74% (active)
- growth inhibition ([5]; at 1.2 µM): 0%
- growth inhibition ([5]; at 3.7 µM): 23%
- growth inhibition [5, 17]: 9%
- growth inhibition ([5]; at 11.0 µM): 28%
- growth inhibition ([5]; at 33.0 µM): 6%
- growth inhibition [5, 18]: 64%
- growth inhibition ([5]; at 50.0 µM): 49%
- growth inhibition ([5]; at 100.0 µM): 79% (active)
- growth inhibition ([6]; at 1.2 µM): -6%
- growth inhibition ([6]; at 3.7 µM): -6%
- growth inhibition [6, 17]: 9%
- growth inhibition ([6]; at 11.0 µM): -6%
- growth inhibition ([6]; at 33.0 µM): 0%
- growth inhibition [6, 18]: 50%
- growth inhibition ([6]; at 50.0 µM): 13.2%
- growth inhibition ([6]; at 100.0 µM): 96% (active)
- growth inhibition ([7]; at 1.2 µM): 3%
- growth inhibition ([7]; at 3.7 µM): 5%
- growth inhibition ([7]; at 11.0 µM): 5%
- growth inhibition ([7]; at 33.0 µM): 14%
- growth inhibition ([7]; at 100.0 µM): 83% (active)
- growth inhibition [8, 17]: 7%
- growth inhibition [8, 18]: 68%
- growth inhibition ([8]; at 50.0 µM): 55.8%
- growth inhibition ([9]; at 1.2 µM): -6%
- growth inhibition ([9]; at 3.7 µM): -6%
- growth inhibition ([9]; at 11.0 µM): -2%
- growth inhibition ([9]; at 33.0 µM): -2%
- growth inhibition ([9]; at 100.0 µM): 81% (active)
- growth inhibition [10, 17]: 15%
- growth inhibition [10, 18]: 16%
- growth inhibition ([10]; at 50.0 µM): 17.6%
- growth inhibition ([11]; at 1.2 µM): -2%
- growth inhibition ([11]; at 3.7 µM): 0%
- growth inhibition [11, 17]: 5%
- growth inhibition ([11]; at 11.0 µM): -5%
- growth inhibition ([11]; at 33.0 µM): -2%
- growth inhibition [11, 18]: 11%
- growth inhibition ([11]; at 50.0 µM): -11.7%
- growth inhibition ([11]; at 100.0 µM): 76% (active)
